An excerpt weighted towards active compounds, which were near 2.4% of everything screened.
D2 ag-1: activates the human D2 dopamine receptor | P14416 | HEK293 T-REx D2 cells, calcium flux agonist mode | 0.53% of 340,000 active | activation, % at 2 µM;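 active means activation over 3 SD above normal in the single-dose calcium agonist read, cut at about 30% in these data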; further: 0% is about no effect
Target sequence (P14416 whole entry, looked up): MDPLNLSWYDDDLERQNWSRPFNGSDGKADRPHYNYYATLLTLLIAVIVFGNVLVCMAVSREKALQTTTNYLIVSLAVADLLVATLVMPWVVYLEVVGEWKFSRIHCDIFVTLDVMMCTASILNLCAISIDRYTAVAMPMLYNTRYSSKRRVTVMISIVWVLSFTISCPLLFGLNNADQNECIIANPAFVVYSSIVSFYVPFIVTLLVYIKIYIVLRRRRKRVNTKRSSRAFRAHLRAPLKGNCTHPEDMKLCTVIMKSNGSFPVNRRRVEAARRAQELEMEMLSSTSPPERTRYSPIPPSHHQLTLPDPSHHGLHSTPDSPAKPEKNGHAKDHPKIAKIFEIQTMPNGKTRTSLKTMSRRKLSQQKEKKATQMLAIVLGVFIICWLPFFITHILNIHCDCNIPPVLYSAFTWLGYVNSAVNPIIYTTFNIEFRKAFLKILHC
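Tetracycline-induced HEK293 T-REx cells with force-coupled D2 receptor, plated overnight at 30 C, loaded with no-wash calcium dye. After a 10 s baseline, compound was pin-added and calcium flux read kinetically for 180 s; calcium rises flagged agonists.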
D2 ag-2: activates the human D2 dopamine receptor; P14416; DiscoveRx PathHunter D2 beta-arrestin, luminescence, 90 min; 100% = 57 uM dopamine signal; activation, % (no concentration beside the values); 0.084% of 360,000 active; in the data active means activation above about 40%; inconclusive means between about 15% and that limit
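DiscoveRx PathHunter D2 beta-arrestin cells (2,100/well) attached overnight, then compound-stimulated 90 min at 37 C in HBSS/10 mM HEPES/0.1% Tween-20 buffer; beta-galactosidase complementation read by luminescence after 1 h at ambient temperature. Dopamine 57 uM final (EC100) as control.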
D2 PAM-1: human D2 receptor positive allosteric modulation; DiscoveRx D2 beta-arrestin cells, luminescence, 90 min; 100% = 57 uM dopamine signal; potentiation, % (concentration not given with the values); 0.23% of 360,000 active; P14416; in the data active means potentiation above about 50%; inconclusive means mostly about 30% to 49%
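PathHunter D2 cells, attached overnight at 37 deg C, received compound in DMSO plus dopamine at EC20 (50 nM final) for 90 min at 37 deg C. Beta-arrestin recruitment was read as luminescence after 1 h with detection reagent at ambient temperature.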
D2 antagonist: D2 dopamine receptor (human) antagonism | P14416 | HEK293 TREx D2 cells, calcium flux, dopamine EC80 | inhibition, % at 10 µM | 2% of 340,000 active; in the data active means inhibition above about 30%; inactive means below that, where a call was filed; further: 0% is about no effect
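Inhibition of EC80 dopamine-driven calcium flux, recorded kinetically, defines activity here; cells are a tetracycline-induced HEK293 T-REx line expressing force-coupled D2.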
D2 PAM-2: D2 dopamine receptor (human) potentiation. potentiation, % at 10 µM. AID 485347. HEK293 T-REx D2, calcium flux, EC20 dopamine potentiation. 0.34% of 340,000 active. P14416;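 active means potentiation over 3 SD above the plate norm, cut at about 30% in these data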; further: 0% is about no effect
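Potentiation of an EC20 dopamine calcium response is measured in a force-coupled, tetracycline-inducible Hek293 Trex D2 line. Compound-only kinetic reads over 180 s flag agonists before dopamine addition.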
D3 ag: confirmation of human D3 dopamine receptor agonists, beta-arrestin; shares compounds with D2 ag-1; Potency, µM (doses to about 76.9 µM), inactives show at the highest dose activation, usual class: activators; AID 720506; 4% of 2,300 active; DiscoveRx D3 beta-arrestin cells, luminescence, 90 min;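 further: potency means the concentration at half of the fitted maximal effect; 100% = dopamine control response; nearly all actives have a fitted effect of over 70% in size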
D2 ag-3: counter-screen for D3 agonists: human D2 dopamine receptor agonism; AID 720507; 5.9% of 2,300 active; DiscoveRx PathHunter D2 beta-arrestin, luminescence, 90 min; response scale: percent relative to full dopamine signal; shares compounds with D2 ag-1; Potency, µM (titrated, usually from 76.9 µM), for the others: top-dose activation, most hits filed as activators; further: potency means the concentration at half of the fitted maximal effect; % of control where 0% means no effect; nearly all actives have a fitted effect of over 70% in size
An asterisk follows results filed as active; ? = inconclusive; nt = no result shown. Unless noted, the call rests on the fitted dose curve; in most records, active means well fitted activation curve with a large enough effect; inconclusive means small, poorly fitted or top-dose-only effect; inactive means flat fitted curve, though single readings scatter.

SMILES | D2 ag-1 | D2 ag-2 | D2 PAM-1 | D2 antagonist | D2 PAM-2 | D3 ag | D2 ag-3
CCCC(c1nnnn1Cc1ccc(OC)cc1)N1CCN(c2ccccc2)CC1 (configuration not stated) | 45* | ? | -5 | 8 | -10 | -5% | ?
Cc1cc(C(C)(C)C)c(O)c(C)c1CC1=NCCN1 | 72* | 9 | -17 | 64* | -30 | 3% | 14%
O=C(c1ccc(Cl)c([N+](=O)[O-])c1)N(Cc1cccc(Cl)c1)C1CCS(=O)(=O)C1 (configuration not stated) | 3 | 5 | 14 | 13 | -2 | nt | nt
CC(CCc1ccccc1)NC(=O)COC(=O)c1ccc(S(C)(=O)=O)c([N+](=O)[O-])c1 (configuration not stated) | 0 | -2 | -6 | 2 | -2 | nt | nt
CN=c1scc(-c2ccccc2F)n1/N=C/c1ccc[nH]1 | 0 | -4 | -10 | 1 | -9 | nt | nt
Cn1c(=O)c(C(=O)NCc2ccc(Cl)cc2)c(O)c2ccccc21 | nt | 1 | -4 | nt | nt | nt | nt
Cc1cc(C)c(NC(=O)c2sc3nc4c(cc3c2N)C(=O)CC(C)(C)C4)c(C)c1 | 44* | 1 | -7 | 5 | -10 | -5% | 1%
Fc1ccc(NC(=S)N2CCCC(c3ccccc3)=N2)cc1 | 26 | -4 | 5 | -2 | 3 | -6% | 22%
CCCCN(CC)CCCNC(=O)c1cc2c(=O)oc3ccc(C)cc3c2s1 | nt | nt | nt | nt | -1 | nt | nt
C=C(C)CN1C(=O)C(=O)N(CC(=C)C)C1=O | 90* | -4 | -5 | -17 | -12 | -8% | -3%
CCOC(=O)c1c(NC(=O)C2COc3ccccc3O2)sc(C)c1C (configuration not stated) | 1 | -5 | -7 | -14 | -6 | nt | nt
CC(=O)Nc1ccc(S(=O)(=O)N2CCN(c3cc(C(F)(F)F)ccn3)CC2)cc1 | 0 | 5 | -9 | 4 | -7 | nt | nt
COc1cccc(NC(=O)CCN2CCN(c3ccccc3F)CC2)c1 | 76* | ? | -8 | 77* | -24 | ? | ?
O=C(CNC(=O)c1ccccc1Cl)NC1CCN(Cc2ccccc2)CC1 | 0 | -1 | -5 | -1 | 20 | nt | nt
O=C(CNC(=O)c1ccc(Br)o1)NCC1CCCCC1 | 0 | -3 | -21 | -11 | -5 | -5% | -6%
C=CCNC(=S)NNC(=O)c1ccc(OCCC)cc1 | -1 | -5 | -8 | 6 | -4 | nt | nt
N=C(N)n1c(N)nc2ccccc2c1=O | 2 | 1 | ? | 28 | -13 | nt | nt
Cc1nc2ncnn2c(N2CCN(c3cccc(C(F)(F)F)c3)CC2)c1C | nt | 2 | -6 | nt | nt | nt | nt
CCc1c(O)nc(N2CCN(Cc3ccccc3)CC2)[nH]c1=O | 0 | -3 | -5 | 3 | 5 | nt | nt
CN(CC(=O)Nc1ccccc1Br)C(=O)c1ccc2c(=O)n3c(nc2c1)CCC3 | 0 | 0 | 1 | 24 | -10 | -2% | -7%
CC(C)c1ccc(OCC(O)CN2CCN(c3ccccc3)CC2)cc1 (configuration not stated) | 54* | ? | -8 | 78* | -26 | -4% | ?
N#Cc1c(/N=C/c2ccc(Br)s2)sc2c1CCC2 | 0 | 9 | 2 | -30 | 3 | nt | nt
CC(=O)COC(=O)c1ccc2noc(-c3ccccc3)c2c1 | 0 | 4 | ? | -26 | -1 | nt | nt
CCOc1ccc(-c2cc3c(=O)n(Cc4nc(-c5ccc(OC)cc5OC)oc4C)ccn3n2)cc1Cl | -1 | nt | nt | nt | 18 | nt | nt
CCOc1ccc(NC(=O)CN(C)C(=O)CCC2CCCCC2)cc1OCC | -1 | 2 | -16 | 12 | 6 | -4% | 1%
SMILES | D2 ag-1 | D2 ag-2 | D2 PAM-1 | D2 antagonist | D2 PAM-2 | D3 ag | D2 ag-3
CCC(=O)c1ccc(OCC(=O)NCCC2=CCCCC2)c(OC)c1 | -1 | -1 | -4 | -4 | -1 | nt | nt
CCN(CC)c1ccc(NC(=S)NC(=O)Cc2ccccc2)cc1 | 73* | 0 | 0 | 77* | -21 | -1% | 0%
CCCC(=NCCc1c(C)[nH]c2ccccc12)C1=C(O)CC(c2ccccc2)CC1=O (configuration not stated) | 25 | -8 | -7 | -7 | -6 | nt | nt
CC(=O)c1ccc(S(=O)(=O)N2CCN(CCOc3ccc(Br)cc3)CC2)cc1 | 1 | 2 | -3 | -6 | 0 | nt | nt
CCOc1ccc(CNC(=O)C2CCCN(S(=O)(=O)N3CCC(C)CC3)C2)cc1OC (configuration not stated) | nt | 0 | -3 | nt | nt | nt | nt
COc1cc(O)c(C(CCN2CCN(c3ccccc3)CC2)c2ccc3c(c2)OCO3)c(OC)c1 (configuration not stated) | 25 | 1 | -19 | 75* | -24 | -5% | 5%
COc1ccc(NC(=O)N2c3ccc(OC)cc3C(C)=CC2(C)C)cc1 | 2 | 3 | -4 | -8 | 12 | nt | nt
Cc1ccc(CN2CCN(Cc3cccn3-c3ccccn3)CC2CCO)cc1 (configuration not stated) | -1 | -2 | -13 | -6 | -18 | nt | nt
N#CCCN(C1CCCCC1)S(=O)(=O)c1cccc2nsnc12 | -4 | 0 | 0 | -1 | 0 | nt | nt
CC(c1ccccc1)n1c(-c2cccs2)nc2c(c(=O)c3ccccc3n2C)c1=O (configuration not stated) | 2 | -2 | -9 | 9 | 20 | -10% | -5%
O=C(CN1CCN(c2ccccc2F)CC1)c1ccc2cc[nH]c2c1 | 28 | -4 | -14 | 29 | -25 | 9% | 12%
O=C(COc1ccccc1)NCC(c1ccco1)N1CCN(c2ccccc2)CC1 (configuration not stated) | 1 | -1 | -4 | -11 | 7 | 1% | 12%
COCCNc1nnc(SCC(=O)c2ccc3c(c2)OCO3)s1 | 0 | -3 | -6 | 21 | 1 | nt | nt
N#CCC(=O)Nc1ccc(C(=O)NNC(=O)CCN2CCN(c3ccccc3)CC2)cc1 | nt | ? | -1 | nt | nt | ? | ?
CC1CC(C)CN(C(=O)CNC(=O)Cn2ccc3ccccc3c2=O)C1 (configuration not stated) | -1 | 2 | 4 | 9 | 13 | nt | nt

Screening data (PubChem)
